{"source": "the supplement of paper PMC7858590", "note": "Several values for one entry are separate records, joined by “and”; a condition that tells them apart may be missing. Equal entries are not always repeated. ± gives the standard deviation of the averaged measurements. Over roughly 3,800 compounds, “cell shape (eccentricity) Z-score vs DMSO control” has its median near 1.1; the lowest 2% begin near -4.7. This is one part of a sample in which the lowest values are shown more often than they occur."}
{"system": "human monocyte-derived macrophages (M0)", "assay": "cell shape (eccentricity) Z-score vs DMSO control; higher = more elongated, M2-like morphology", "settings": "20 µM; 24 h; macrophage state: M0 (M-CSF)"}
{"compound": "CN(C)CCCN1c2ccccc2CCc2ccc(Cl)cc21", "cell shape (Z-score)": 1.86}
{"compound": "NCCCCCc1cnc[nH]1", "cell shape (Z-score)": -0.662}
{"compound": "COc1ccc(S(=O)(=O)N(C(C)=O)c2ccccc2/C=C/c2cc[n+]([O-])cc2)cc1", "cell shape (Z-score)": -4.1}
{"compound": "c1ccc2nc(C3=NCCN3)ccc2c1", "cell shape (Z-score)": 0.187}
{"compound": "COc1ccc(/C=C/C(=O)c2cc(O)ccc2O)cc1", "cell shape (Z-score)": 2.34}
{"compound": "COc1cc2c(c(OC)c1OC)CCc1cc(O)c(O)cc1-2", "cell shape (Z-score)": -0.208}
{"compound": "O=C(O)Cc1nn(Cc2nc3cc(C(F)(F)F)ccc3s2)c(=O)c2ccccc12", "cell shape (Z-score)": 1.57}
{"compound": "COc1cc2c(c(OC)c1OC)C[C@H]1COC(=O)[C@@H]1Cc1c-2cc(OC)c(OC)c1OC", "cell shape (Z-score)": -9.6}
{"compound": "CC(=O)O[C@@H]1CC2C(C)(C)C(=O)C3OC3[C@]2(C)C2CC[C@@]3(C)[C@H](c4ccoc4)OC(=O)C4OC43[C@@]21C", "note": "(stereo partly specified)", "cell shape (Z-score)": -1.17}
{"compound": "CC(=O)OCC(=O)[C@@]1(O)CCC2C3C[C@H](C)C4=CC(=O)C=CC4(C)C3[C@@H](O)CC21C", "note": "(stereo partly specified)", "cell shape (Z-score)": -2.52}
{"compound": "Cc1cc(O)c(C)c2c1Oc1c(C)c(O)cc(C)c1C(=O)O2", "cell shape (Z-score)": -6.49}
{"compound": "CC(=O)O[C@H]1C(=O)[C@@]2(C)[C@H]([C@H](OC(=O)c3ccccc3)[C@]3(O)C[C@H](OC(=O)[C@H](O)[C@@H](NC(=O)c4ccccc4)c4ccccc4)C(C)=C1C3(C)C)[C@]1(OC(C)=O)CO[C@@H]1C[C@@H]2O", "cell shape (Z-score)": -5.5}
{"compound": "O=C(O)c1cccnc1Nc1cccc(C(F)(F)F)c1", "cell shape (Z-score)": 2.97}
{"compound": "O=c1c(O)c(-c2ccccc2)oc2ccccc12", "cell shape (Z-score)": 1.62}
{"compound": "Cc1[nH]c2ccccc2c1CCNCc1ccc(/C=C/C(=O)NO)cc1", "cell shape (Z-score)": "4.88 and 5.32"}
{"compound": "COc1ccc2c(C)cc(=O)oc2c1", "cell shape (Z-score)": 4.64}
{"compound": "Nc1ccc(-c2nc3ccc(-c4nc5ccc(N)cc5[nH]4)cc3[nH]2)cc1", "cell shape (Z-score)": -0.879}
{"compound": "C=C(NC(=O)C(=C)NC(=O)c1csc(C2=N[C@H]3c4csc(n4)[C@H]4NC(=O)c5csc(n5)[C@H]([C@@](C)(O)[C@@H](C)O)NC(=O)[C@H]5CSC(=N5)C(=CC)NC(=O)[C@H]([C@@H](C)O)NC(=O)c5csc(n5)[C@]3(CC2)NC(=O)[C@H](C)NC(=O)C(=C)NC(=O)[C@H](C)NC(=O)[C@H](C(C)CC)N[C@@H]2C=Cc3c([C@H](C)O)cc(nc3[C@H]2O)C(=O)O[C@@H]4C)n1)C(N)=O", "note": "(stereo partly specified)", "cell shape (Z-score)": -6.13}
{"compound": "CO[C@@]12[C@H](COC(N)=O)C3=C(C(=O)C(C)=C(N)C3=O)N1C[C@@H]1N[C@@H]12", "cell shape (Z-score)": "-1.43 ± 4"}
{"compound": "Nc1ccccc1NC(=O)c1ccc(CNc2nccc(-c3cccnc3)n2)cc1", "cell shape (Z-score)": -11.8}
{"compound": "O=c1c(OC2OC(CO)C(O)C(O)C2OC2OC(CO)C(O)C(O)C2O)c(-c2ccc(O)cc2)oc2cc(O)cc(O)c12", "note": "(stereo unspecified)", "cell shape (Z-score)": "0.138 ± 1.7"}
{"compound": "CC(C)[C@@H]1CC[C@@]2(C)CCC[C@@](C)(O)[C@@H]2[C@H]1OC(=O)/C=C/c1ccccc1", "cell shape (Z-score)": 2.15}
{"compound": "CCCn1c(=O)c(C)cn2nc(N)nc12", "cell shape (Z-score)": 3.53}
{"compound": "CC(=O)O[C@H]1C(=O)[C@@]2(C)C([C@H](OC(=O)c3ccccc3)[C@]3(O)C[C@H](OC(=O)[C@H](O)[C@@H](NC(=O)c4ccccc4)c4ccccc4)C(C)=C1C3(C)C)[C@]1(OC(C)=O)CO[C@@H]1C[C@@H]2O", "note": "(stereo partly specified)", "cell shape (Z-score)": "-4.41 and -4.29 and -4.69"}
{"compound": "Cc1oc(=O)oc1CN1CCN(c2cc3c(cc2F)c(=O)c(C(=O)O)c2n3C(C)S2)CC1", "note": "(stereo unspecified)", "cell shape (Z-score)": -5.14}
{"compound": "O=C(Nc1ccccc1)c1cc([N+](=O)[O-])ccc1Cl", "cell shape (Z-score)": -1.03}
{"compound": "COc1ccc2c(c1OC)OC[C@@H](c1ccc(OC)c(OC)c1OC)C2", "cell shape (Z-score)": 2.19}
{"compound": "CC(=O)OC1C(=O)C2(C)C(O)CC3OCC3(OC(C)=O)C2C(OC(=O)c2ccccc2)C2(O)CC(OC(=O)C(O)C(NC(=O)c3ccccc3)c3ccccc3)C(C)=C1C2(C)C", "note": "(stereo unspecified)", "cell shape (Z-score)": -3.69}
{"compound": "C[C@@H](NC(=O)/C(C#N)=C\\c1ccc(O)c(O)c1)c1ccccc1", "cell shape (Z-score)": 0.038}
{"compound": "O=C(O)/C=C/c1ccccc1O[C@@H]1O[C@H](CO)[C@@H](O)[C@H](O)[C@H]1O", "cell shape (Z-score)": 1.56}
{"compound": "C=C(COC(=O)C(C)C)C1Oc2cc(C(C)=O)ccc2C1OC(=O)C(C)C", "note": "(stereo unspecified)", "cell shape (Z-score)": 1.56}
{"compound": "O=C1c2ccc(Nc3ccc(F)cc3F)cc2CCc2ccc(OC[C@H](O)CO)cc21", "cell shape (Z-score)": -6.5}
{"compound": "COc1cc(C(=O)N2CCC(N3CCN(C)CC3)CC2)ccc1Nc1ncc2c(n1)N(C)c1ccccc1C(=O)N2C", "cell shape (Z-score)": 8.88}
{"compound": "CCc1cc(C(C)=O)c(O)cc1OCCCCCC(C)(C)c1nnn[nH]1", "cell shape (Z-score)": 1.49}
{"compound": "CC[N+](CC)(CC(=O)Nc1c(C)cccc1C)Cc1ccccc1", "cell shape (Z-score)": 1.74}
{"compound": "N=C(N)NCCNS(=O)(=O)c1cccc2cnccc12", "cell shape (Z-score)": 5.63}
{"compound": "COc1cc2c(c(OC)c1)C(=O)OC(C)C2", "note": "(stereo unspecified)", "cell shape (Z-score)": -2.38}
{"compound": "CCCC(=O)Nc1ccc(OCC(O)CNC(C)C)c(C(C)=O)c1", "note": "(stereo unspecified)", "cell shape (Z-score)": 1.65}
{"compound": "O=C(/C=C/c1ccccc1)CC(=O)/C=C/c1ccccc1", "cell shape (Z-score)": -8.63}
{"compound": "CC(=O)Oc1cc2c(c(C)c1OC(C)=O)CC=C1[C@@]2(C)CC[C@@]2(C)C3C[C@](C)(C(=O)O)CC[C@]3(C)CC[C@]12C", "note": "(stereo partly specified)", "cell shape (Z-score)": -13.8}
{"compound": "Nc1ccc(/N=N/c2ccccc2)c(N)n1", "cell shape (Z-score)": -1.01}
